# Reference: publication PMC6212790, “How bacterial xenogeneic silencer rok distinguishes foreign from self DNA in its resident genome”
# In all, about 33,000 sequences were measured (“e-score”: median about -0.038, highest 2% from about 0.33 on). Shown is part of a subset that was picked to be rich in the highest values.
# Target: T1, GST-Rok-C97-191 (Bacillus subtilis subsp. subtilis str. …, UniProt O34857 97-191)
# T1 sequence: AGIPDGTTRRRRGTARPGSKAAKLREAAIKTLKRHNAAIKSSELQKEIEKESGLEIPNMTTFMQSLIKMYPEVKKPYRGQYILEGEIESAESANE
# Assay: protein binding microarray; Rok is a gene silencer of Bacillus subtilis; high values mean tight binding
# Settings: protein: recombinant; tags: GST (pTH5325, pDEST15-Magic modified); dsDNA, one strand shown
# How it was run: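 Each has a 25-mer constant primer and a 35-mer variable part from a de Bruijn sequence of order 10, covering every non-palindromic 8-mer at least 32 times (palindromic 16). Preference for each 8-mer is given as a rank-based, unitless enrichment score (E-score). Its range runs from 0.5 (most favored) to −0.5 (most disfavored).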
row,Sequence,binding signal [E-score]
1,TAGACGAA,-0.0468
2,ATCTATTA,0.353
3,CATTTGCA,0.157
4,AATTACTC,0.255
5,ACAATGGA,-0.0232
6,ACTTATAA,0.338
7,AAGAACTT,-0.176
8,ATAGAATG,0.165
9,CCTAAATC,-0.11
10,GACTACGA,0.0584
11,AAACTATG,0.229
12,AAACTAAT,0.36
13,TGGCGAAA,0.0439
14,CAAAAGAG,-0.195
15,CACCTATA,0.223
16,GGTTCCGA,0.0637
17,TGCGCTAA,-0.0024
18,CCTAGATC,0.0939
19,CATGTCCG,0.0905
20,ATAATCTA,0.289
21,TCTCCGAA,0.161
22,ATCATCTA,0.148
23,CTCTATCA,0.0167
24,ATGTAGTA,0.407
25,GTTAGAAC,0.125

row,Sequence,binding signal [E-score]
1,GAAAACTA,0.336
2,GTGAGATA,0.0844
3,ACCGCCGA,-0.0492
4,GAATAAAA,0.119
5,GGTAGAAA,0.465
6,ATATATAA,0.449
7,AAGATATG,0.117
8,CTACCTAG,0.243
9,ATATGTTC,0.238
10,AATTCTAA,0.286
11,GATATATA,0.358
12,CATATATG,0.306
13,GACTCGTA,-0.148
14,AACTAAAA,0.347
15,AGACTACT,0.198
16,ATTCCGGG,-0.0619
17,CTCGGGAC,-0.0122
18,ATGTACCA,0.335
19,AATTACCA,0.33
20,CGAAAACA,0.348
21,GTACTACA,0.296
22,ATGTAATA,0.32
23,AGATTAGC,0.212
24,ATAGATAG,0.267
25,AAAATACA,0.32

row,Sequence,binding signal [E-score]
1,CTTATATC,0.117
2,CGGCAAAC,0.168
3,CTGTACAA,0.0696
4,GCGGACGA,-0.188
5,AGATAGAC,0.0495
6,GCGCAATA,0.0439
7,AATACTAA,0.287
8,CCAATTAC,0.0758
9,TGATAGAA,0.385
10,AATATCTG,0.2
11,ATTTTATG,0.229
12,ACACTACG,-0.0248
13,CTATATGA,0.0756
14,GAATCTAC,0.423
15,CTAATAAG,0.127
16,CTATAAAA,0.229
17,AACACATG,0.0194
18,ATATAGCA,0.3
19,ATAAAAAT,0.28
20,TATTTAGA,0.0799
21,CATACAAA,0.219
22,CCAAACCA,-0.102
23,ATAGTATA,0.334
24,AACTAATT,0.344
25,ATATGGTG,0.159

row,Sequence,binding signal [E-score]
1,AAGATACA,0.151
2,AAATACTC,0.205
3,GCATCAAC,0.0173
4,ACTGTTGC,0.119
5,GTAGTAGA,0.368
6,CGTACTAG,0.0424
7,TATGACAA,-0.00238
8,GAATGGTC,-0.121
9,ATCTAGTA,0.31
10,AGAACTAT,0.268
11,AAAATACG,0.266
12,ACCGTAGT,0.0984
13,AGAGGCAT,0.0046
14,GAAACTTC,0.204
15,GCTCGTAA,0.0484
16,CAAGCTAG,0.137
17,GACTAGCA,0.101
18,AAAAATGT,0.129
19,CTACTATC,0.344
20,CCTAATCA,0.011
21,GATAATAA,0.174
22,AGTGTACA,0.141
23,GAGAAAAA,0.0631
24,GAGTCTTA,-0.0226
25,CTACCATC,0.421

row,Sequence,binding signal [E-score]
1,CAATAAGA,-0.045
2,CTACTATA,0.371
3,ACACTACT,0.18
4,AAAATGTG,0.218
5,GATTTATA,0.304
6,ATGCCCGA,-0.167
7,CACTACCA,0.0866
8,GTAATCTA,0.313
9,GATATTAC,0.328
10,CGTAGCCC,-0.128
11,AAACTAGC,0.337
12,TATATGGA,0.343
13,CACTAGTG,-0.0787
14,GAACATAA,0.144
15,AACTTATA,0.345
16,AATATATT,0.417
17,AAATTCTC,0.0486
18,CAGTGGTA,0.232
19,ACCGGTAG,0.335
20,TCATTCCA,-0.0328
21,AATTTACG,0.338
22,ATGATAGG,0.0735
23,AGATAGAT,0.349
24,CGTAGAAG,0.0648
25,AAGGTTGA,0.063

row,Sequence,binding signal [E-score]
1,AATACTAG,0.34
2,CGAACTAG,0.299
3,GGTAAAAC,0.121
4,CTAGCCGC,-0.192
5,TGGGACAA,-0.0222
6,CCTTCTGC,-0.174
7,CGCTATCA,0.0552
8,CGAGCCTA,-0.0633
9,CAACTACG,0.113
10,CAAGTTGA,-0.0731
11,GCTAGTAA,0.286
12,GGCTACTA,0.0153
13,AGTAATTG,0.31
14,AAGCACAA,0.035
15,CCTAGTTA,0.168
16,TGTAAAAA,0.34
17,GGGAAGGA,-0.18
18,AATAGTGT,0.242
19,CCATAGCA,-0.0019
20,CTATATAC,0.376
21,CAATTGTG,0.0188
22,CACTAGCA,-0.154
23,GTCTACGA,-0.0769
24,CCTAGTAG,0.25
25,AGATATCA,0.0773

row,Sequence,binding signal [E-score]
1,CAAGTAGA,0.303
2,AGAATTAC,0.217
3,GTAGCTAC,0.428
4,CTATATAA,0.359
5,AAAAGCAA,0.148
6,CAGATAGA,0.16
7,AGTAATAC,0.274
8,TAGATATA,0.359
9,CCAACTGA,-0.0233
10,ATTTTCTG,-0.0553
11,GCTTTCTA,0.319
12,ACAAACTA,0.382
13,CACTTGGC,-0.143
14,ACTACAAT,0.329
15,TCCGCTCA,-0.118
16,GATTGTAA,0.0411
17,CAGCCCTG,-0.157
18,CGTAGCTA,0.289
19,CAGGCGCC,-0.149
20,ACTACCAT,0.353
21,GCATCCAA,-0.0621
22,ACACCTGC,-0.197
23,AACTATAG,0.327
